CFTR F508del cor: F508del CFTR correction, initial screen, CFBE line, single point | CFBE cells, YFP halide quenching; stimulated with forskolin plus potentiator P3; % fluorescence drop versus neutral controls | activity (quench increase), % at 7.58 µM | 350,000 compounds, 0.36% hits;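 active = mean added fluorescence quench of at least 8% versus neutral control, with both replicates also reaching 8%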;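 also: cells transiently co-express mutant CFTR-F508del with the halide-sensitive YFP; corrector assay measuring rescue of mutant channel to the surface after 24 h compound exposure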
PAX8 inh HTS: inhibitors of PAX8-driven TPO luciferase reporter, primary screen, RMG-I cells, single concentration | AID 652154, 2013 | 360,000 compounds, 1.2% hits | inhibition, % at 12.6 µM | SteadyGlo, 24 h;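 active = mean replicate inhibition at least 60% with every replicate also reaching 60%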;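 also: luciferase light reporting Pax8 driven TPO promoter activity; plate controls were median of neutral control wells for no effect and mitoxantrone controls for full effect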
EWS-Fli block: EWS/Fli-driven NR0B1 reporter inhibitors, primary screen, A673 cells, NR0B1 luciferase, luminescence, MLPCN library; inhibition, % at 12.6 µM; AID 651661, 2012; viability-normalised; 350,000 compounds, 0.67% hits;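 active = mean inhibition of at least 50% after viability correction, with every replicate also passing that limit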;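 also: firefly luciferase signal divided by Alamar Blue viability fluorescence both relative to DMSO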
HIV Env fusion: inhibitors of HIV-1 Env-driven cell-cell fusion, primary screen, HeLa-JRFL effector, CEM21 target cells, luciferase; inhibition, % at 12.3 µM; 360,000 compounds, 1.1% hits;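 active = mean replicate inhibition score of at least 50 and every replicate individually at or above 50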;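 also: 0% = plate neutral controls and 100% = maraviroc near 300 nM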
FXN GAA850 act: FXN promoter activators, primary screen, cell-based, luciferase luminescence, HEK293 lucGAA850 | HEK293 lucGAA850 FXN promoter luciferase reporter, 24 h; percent of 10 µM SAHA response | activation, % at 6 µM | 360,000 compounds, 0.56% hits | AID 540364, 2011;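 active = activation above the average of all compounds screened plus 3 SD, cutoff fixed separately per campaign, cut at about 7.5% in these data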;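 also: 0% = DMSO wells and 100% = 10 µM SAHA wells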
An asterisk follows results filed as active; ? = inconclusive; . = no result given; [ ] = remark or other dose. An excerpt weighted towards active compounds, which were near 2.5% of everything screened.

SMILES	CFTR F508del cor	PAX8 inh HTS	EWS-Fli block	HIV Env fusion	FXN GAA850 act
COc1ccc(NC(=O)Nc2ccc3c(c2)CC(=O)N([C@@H](C)CO)C[C@H](C)[C@H](CN(C)S(=O)(=O)c2cccs2)O3)cc1	2	20	-11	75*[16.7 µM]	.
O=C(C[C@H]1C[C@H]2c3cc(NC(=O)Nc4ccccc4)ccc3O[C@H]2[C@@H](CO)O1)NCc1ccccc1	-2	-25	-15	-25[16.7 µM]	.
CC1(Cc2ccccc2C#N)C(=O)Nc2cc(-c3ccccc3Cl)ccc21 (stereo not drawn)	2	6	0	57*	4
CCCCCC(=O)Nc1cccc(C2=NOC3(C2)C[C@@H](C(N)=O)N(C(=O)Cc2ccc([N+](=O)[O-])cc2)C3)c1 (stereo partly drawn)	4	17	4	17	-2
Cc1ccc(S(=O)(=O)N(C)C[C@@H]2Oc3ccc(NC(=O)Nc4ccc(F)cc4)cc3CC(=O)N([C@H](C)CO)C[C@@H]2C)cc1	0	46	63*	37[16.7 µM]	.
CN(C[C@H]1N[C@@H](CO)[C@@H]1c1ccc(C2=CCCC2)cc1)C(=O)c1ccncc1	-7	81*	42	.	.
O=C(NN=Cc1c(O)ccc2ccccc12)c1ccncc1	6	95*	23	-37	-10
CN(C[C@H]1N[C@@H](CO)[C@@H]1c1ccc(C2=CCCC2)cc1)C(=O)c1ccccn1	-2	72*	27	.	.
O=C(NCCN1CCOCC1)c1cc(-c2ccccc2Cl)on1	1	-20	-26	4	1
O=C(C[C@@H]1C/C=C/CC[C@H](Cc2ccc(F)cc2)C(=O)OC[C@@H](Cc2ccccc2)NC1=O)N[C@H](CO)Cc1ccccc1	3	103*	?	35	0
CC1CCc2c(sc3ncnc(N4CCOCC4)c23)C1 (stereo not drawn)	.	.	.	92*	2
CCN(CC)c1ccc(/C=N/NC(=O)c2ccco2)c(O)c1	35*	-19	-25	-408	-6
COc1ccc2c(c1)[nH]c1c(=O)n(/N=C/c3ccc(OC)c(CN4CCCC4)c3)cnc12	9.2*	5	-8	9	2
Fc1ccc(C2CC(c3ccco3)n3ncnc3N2)cc1 (stereo not drawn)	1	24	8	2	1
CCOC(=O)Cn1c(S(=O)(=O)Cc2ccc(Cl)cc2)nc(-c2ccccc2)c1-c1ccccc1	.	.	.	114*	-1
C[C@H](CO)N1C[C@H](C)[C@@H](CN(C)CC2CC2)Oc2cc(C#CC3(O)CCCC3)ccc2S1(=O)=O	0	.	11	-30[16.7 µM]	.
O=C1N/C(=C/c2ccc(N3CCOCC3)o2)C(=O)N1c1cccc(Cl)c1	-1	4	40	-478	8.9*
C[C@H]1CCCCO[C@H](CN(C)S(=O)(=O)c2ccccc2)[C@@H](C)CN([C@@H](C)CO)C(=O)c2cc(NC(=O)Nc3ccc(C(F)(F)F)cc3)ccc2O1	3	68*	3	13[16.7 µM]	.
C[C@@H]1CCCCO[C@H](CN(C)C(=O)c2ccncc2)[C@@H](C)CN([C@H](C)CO)C(=O)c2cc(NC(=O)NC3CCCCC3)ccc2O1	-1	-22	-2	-11[16.7 µM]	.
Cc1ccc2nc(-c3ccccc3)cn2c1	.	.	.	.	-13
Cc1ccc(S(=O)(=O)N(C)C[C@@H]2Oc3ccc(NC(=O)Nc4ccccc4)cc3C(=O)N([C@@H](C)CO)C[C@H]2C)cc1	1	-1	-7	.	.
Cc1ccc(CNC(=O)c2cccc(OCc3c(C)noc3C)c2)cc1	.	.	.	.	-1
Cn1nnnc1Sc1ncnc2scc(-c3ccccc3)c12	.	91*	.	38	-2
C[C@H]1CCCCO[C@@H](CN(C)Cc2ccc(C(=O)O)cc2)[C@@H](C)CN([C@@H](C)CO)C(=O)c2cc(NC(=O)Nc3ccc(F)cc3)ccc2O1	0	0	-22	34[16.7 µM]	.
C[C@@H]1CCCCO[C@@H](CN(C)CC2CCCCC2)[C@H](C)CN([C@@H](C)CO)C(=O)c2cc(NS(=O)(=O)c3ccc(Cl)cc3)ccc2O1	-3	12	8	-57[16.7 µM]	.
SMILES	CFTR F508del cor	PAX8 inh HTS	EWS-Fli block	HIV Env fusion	FXN GAA850 act
C[C@@H]1CN([C@H](C)CO)S(=O)(=O)c2ccc(C#CC3CCCC3)cc2O[C@H]1CN(C)Cc1cncnc1	1	18	20	-5[16.7 µM]	.
COc1ccc(OC)c(C(=O)Cn2nnc(-c3ccc(N4CCOCC4)cc3)n2)c1	10*	3	22	-10	1
Cn1c(CCN2CCOCC2)nc2cc(NS(=O)(=O)c3ccccc3)ccc21	0	23	1	6	1
CCCN(C[C@@H]1N[C@@H](CO)[C@H]1c1ccc(-c2cccnc2)cc1)C(C)=O	0	6	0	.	.
CC(=O)NCCNC(=O)C1(C)Cc2c(-c3ccccc3)ccnc2O1 (stereo not drawn)	2	2	-2	2	-1
C[C@H](CO)N1C[C@H](C)[C@H](CN(C)Cc2ccc(F)cc2)OCc2ccccc2-c2ccccc2C1=O	-2	-8	-2	57*[16.7 µM]	.
O=C(Nc1ccccc1)N1CCCCN2[C@H](CO)[C@H](c3ccc(C#Cc4ccccc4)cc3)[C@H]2C1	-7	109*	63*	.	.
Cc1ccc2c(c1)[C@H]1[C@H](CO2)[C@H](c2ccccc2)[C@]2(C)C(=O)N(Cc3ccc(Cl)cc3)CC(=O)N12	-3	5	2	65*	0
O=C1Cc2c([nH]c3ccc([N+](=O)[O-])cc23)-c2ccccc2N1	-7	.	-39	96*	-1
N#Cc1ccc(/C=N/N=C(N)N)cc1	.	-7	.	-7	0
CNC[C@H]1Oc2c(NS(=O)(=O)c3cccs3)cccc2C(=O)N([C@@H](C)CO)C[C@H]1C	2	.	-4	.	.
COc1cc(/C=C(\C#N)C(=O)c2c[nH]c3ccccc23)cc(OC)c1O	17*	1	-2	-14	-1
C[C@@H]1CCCCO[C@H](CN(C)S(=O)(=O)c2cccs2)[C@H](C)CN([C@H](C)CO)C(=O)c2cc(NS(=O)(=O)c3ccccc3)ccc2O1	0	40	11	39[16.7 µM]	.
CCC(=O)N1CCCCN2[C@@H](CO)[C@H](c3ccc(C#Cc4ccccc4F)cc3)[C@@H]2C1	-1	2	3	.	.
C[C@@H]1CCCCO[C@H](CN(C)S(=O)(=O)c2ccc(Cl)cc2)[C@@H](C)CN([C@H](C)CO)C(=O)c2cc(NC(=O)Nc3ccccc3)ccc2O1	-3	11	1	-16[16.7 µM]	.
O=C(Nc1ccccc1)N1CCCCN2[C@H](CO)[C@H](c3ccc(C#Cc4ccccc4)cc3)[C@@H]2C1	3	35	16	.	.
C(#Cc1ccccc1)C[N+]1(CC#Cc2ccccc2)CCCCC1	2	38	17	36	-2

From PubChem BioAssay
